Screening results (PubChem)
mut p53 react – restores mutant p53 pathway signaling in SW480 cells; SW480 PUMA-promoter luciferase, p53 mutant reactivation; activation, % at 9.98 µM; 28,000 compounds, 1.5% hits; in the data active = activation above about 52%
ID4 SMM – ID4 (human) binding | calls only | 31,000 compounds, 1.2% hits | P47928 | small molecule microarray, Flag-ID4 binding, fluorescence F/B; call rule not given here;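 also: a binder raises fluorescence above local background on the spot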
Target sequence (P47928 whole entry, looked up): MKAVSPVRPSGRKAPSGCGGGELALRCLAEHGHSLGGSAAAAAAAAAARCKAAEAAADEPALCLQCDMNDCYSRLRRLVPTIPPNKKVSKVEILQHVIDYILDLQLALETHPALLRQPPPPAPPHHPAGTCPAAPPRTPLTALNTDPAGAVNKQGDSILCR
Starred values were filed as active, the others as inactive. Only some compounds are listed: those with a hit (about 2.3% of all), similar ones and a draw of the others.

CO[C@@H]1CN(C)C(=O)c2ccc(NC(C)=O)cc2OC[C@@H](C)N(CCc2ccccc2)C[C@H]1C was read as ID4 SMM active.
Screening COc1ccc(S(=O)(=O)N(C)C[C@H]2Oc3ccc(NC(=O)CCCN(C)C)cc3C(=O)N([C@H](C)CO)C[C@@H]2C)cc1 returned mut p53 react -12 and ID4 SMM active.
`COc1ccc(NC(=O)C(=O)NCCCO)c(OC)c1` gave mut p53 react 26 and ID4 SMM inactive.
For CC(=O)Nc1ccc(NC(=O)CNS(=O)(=O)c2c(C)cc(C)cc2C)cc1 the results were mut p53 react 8 and ID4 SMM active.
Screening O=C(CSc1nc2ccccc2o1)Nc1ccc(N2CCOCC2)c(Cl)c1 returned mut p53 react 96* and ID4 SMM inactive.
`CC(C)n1cnc2c(NCc3ccccc3)nc(NCCCO)nc21` gave mut p53 react -7.
Screening Cc1ccc(C(=O)NCCN2CCOCC2)cc1S(=O)(=O)N1CCCCC1 returned mut p53 react 6 and ID4 SMM inactive.
`CCn1ccc(CNC(=O)Nc2ccc(Cl)cc2Cl)n1` gave mut p53 react 24 and ID4 SMM inactive.
COc1ccc(NC(=O)COc2ccc(Cl)c(C)c2)c([N+](=O)[O-])c1 was read as mut p53 react 74* and ID4 SMM inactive.
`COc1ccc(-c2nnc3c4ccccc4c(C)nn23)cc1S(=O)(=O)N1CCOCC1` gave mut p53 react 5 and ID4 SMM inactive.
C[C@@H]1CCCCO[C@@H](CN(C)Cc2ccncc2)[C@H](C)CN([C@@H](C)CO)C(=O)c2cc(NC(=O)Nc3ccccc3)ccc2O1 was read as mut p53 react -8 and ID4 SMM inactive.
Screening CC(C)Oc1ccccc1NC(=O)CSc1nnc(-c2ccccc2Cl)o1 returned mut p53 react -10 and ID4 SMM inactive.
Screening CC1=CCC2C(=O)N(c3ccc(C4CCCCC4)cc3)C(=O)C2C1 (centres undefined) returned mut p53 react -5 and ID4 SMM inactive.
FC(F)(F)c1ccc2nc(SCc3ccc(Br)cc3)[nH]c2c1 was read as mut p53 react 0 and ID4 SMM inactive.
For Cc1ccc(-c2cc(C(=O)NCc3ccco3)no2)cc1 the results were mut p53 react 73* and ID4 SMM inactive.
For COC(=O)c1cccc(NC(=O)COc2ccc(I)cc2)c1 the results were mut p53 react 8 and ID4 SMM inactive.
`O=C(COc1ccc([N+](=O)[O-])cc1)Nc1ccc2oc(-c3ccc(Br)cc3)nc2c1` gave mut p53 react 15 and ID4 SMM inactive.
Cc1ccc(OCC(=O)Nc2ccccc2-c2nc3ccccc3s2)cc1C was read as mut p53 react -11 and ID4 SMM inactive.
Screening C[C@@H]1CN([C@H](C)CO)C(=O)c2cc(/C=C/c3ccccc3)cnc2O[C@@H]1CN(C)C(=O)Nc1ccc(C(F)(F)F)cc1 returned mut p53 react -25 and ID4 SMM inactive.
CCn1c(SCC(=O)c2ccc(OC)cc2)nnc1-c1cccs1 was read as mut p53 react -5 and ID4 SMM inactive.
Screening CCn1c(SCC(=O)Nc2ccccc2C)nnc1-c1ccco1 returned mut p53 react 4 and ID4 SMM inactive.
`CN1N=C(c2coc3ccccc23)CC1(O)C(F)(F)F` (centres undefined) gave mut p53 react 73* and ID4 SMM inactive.
Screening COC(=O)c1cc(OC)c(OC)cc1NC(=O)CSc1nc2ccccc2o1 returned mut p53 react 105* and ID4 SMM inactive.
`Cc1noc(C)c1NC(=O)N(C)C[C@@H]1OCCCC[C@H](C)Oc2ccc(NS(=O)(=O)c3cccs3)cc2C(=O)N([C@@H](C)CO)C[C@@H]1C` gave mut p53 react -2 and ID4 SMM active.
For COc1ccccc1-c1nnc(SCC(=O)Nc2ccccc2C(F)(F)F)n1C the results were mut p53 react -29 and ID4 SMM inactive.
`O=C(NCc1nc2ccccc2[nH]1)C1=C[C@H](C2CC2)C[C@H](OCc2ccc(CO)cc2)O1` gave ID4 SMM active.
COc1ccc(NC(=O)C(Cc2ccccc2)N2C(=O)c3ccccc3C2=O)cc1 (centres undefined) was read as mut p53 react 3 and ID4 SMM inactive.
For O=C(Nc1cccc([N+](=O)[O-])c1)Nc1nn(Cc2ccc(Cl)c(Cl)c2)cc1Cl the results were mut p53 react -2 and ID4 SMM inactive.
`O=C(CCSc1nc(-c2ccccc2)cs1)Nc1ccccc1` gave mut p53 react 2 and ID4 SMM inactive.
For COc1ccc2[nH]c3c(OC)ncnc3c2c1 the results were mut p53 react 81* and ID4 SMM inactive.
`Cc1cccc(OCC(=O)Nc2ccccc2CO)c1C` gave mut p53 react 69* and ID4 SMM inactive.
Screening CC(C)Oc1ccc2c(=O)c3cc(C(=O)O)ccc3oc2c1 returned mut p53 react 71* and ID4 SMM inactive.
Screening CC(C)Oc1ccc2c(=O)cc(-c3ccccc3)oc2c1 returned mut p53 react 22.
N#Cc1c(NC(=O)Cn2c(=O)oc3cc(Br)ccc32)sc2c1CCCC2 was read as mut p53 react 7 and ID4 SMM inactive.
`COC(=O)c1ccccc1NC(=O)CSc1nc(-c2cccs2)cc(C(F)(F)F)c1C#N` gave mut p53 react -4 and ID4 SMM inactive.
`O=C(Cn1c(=O)oc2ccccc21)Nc1sc2c(c1C(=O)O)CCCC2` gave mut p53 react 3 and ID4 SMM active.
COCCNC(=O)c1ccccc1NC(=O)Nc1ccc(Cl)cc1 was read as mut p53 react 61* and ID4 SMM inactive.
`COc1ccc(NC(=O)CSc2ncccn2)cc1Cl` gave mut p53 react 10 and ID4 SMM inactive.
`Cc1c(NC(=O)C(C)Oc2ccc(Cl)cc2Cl)cccc1-c1nc2ccccc2o1` (centres undefined) gave mut p53 react -19 and ID4 SMM inactive.
COc1cc(NC(=O)Cn2nc(C(F)(F)F)c(Cl)c2C)cc([N+](=O)[O-])c1 was read as mut p53 react -23 and ID4 SMM inactive.
C[C@H](CO)N1C[C@H](C)[C@H](CN(C)C(=O)Nc2ccccc2F)Oc2ncc(-c3ccc(F)cc3)cc2C1=O was read as mut p53 react 15 and ID4 SMM inactive.
Screening O=C(NCc1ccco1)c1ccccc1NC(=O)C1CC(=O)N(c2ccc(Cl)cc2)C1 (centres undefined) returned mut p53 react -9 and ID4 SMM inactive.
Screening COC(=O)C1=CO[C@@H](O[C@@H]2O[C@H](CO)[C@@H](O)[C@H](O)[C@H]2O)[C@H]2[C@@H]1C=CC21C=C(C(C)O)C(=O)O1 (some centres undefined) returned mut p53 react 7 and ID4 SMM inactive.
`C[C@@H]1O[C@@H](OC[C@H]2O[C@@H](OCc3ccccc3)[C@H](O)[C@@H](O)[C@@H]2O)[C@H](O)[C@H](O)[C@H]1O` gave mut p53 react 6.
`CC(=O)c1ccc(NC(=O)CSc2nc(O)c(-c3ccccc3)c(=O)[nH]2)cc1` gave mut p53 react 29 and ID4 SMM inactive.
For O=C(O)CCSc1nc(-c2ccccc2)c(-c2ccccc2)[nH]1 the results were mut p53 react -7 and ID4 SMM active.
Screening Cc1cc(C)nc(SCc2csc(N)n2)n1 returned mut p53 react 9 and ID4 SMM active.
